Compound activity: PubChem BioAssay, several laboratories
CRFR2-BP antag = CRF-BP/CRF-R2 complex antagonism; inhibition, % at 11.8 µM; hit rate 0.59% among 350,000; AID 588475; HEK293 CRF-R2/CRF-BP, CRF-induced calcium fluorescence;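 active = inhibition of the ligand-induced calcium signal above about 50% at the single tested concentration, limit read from the data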
CRFBP-R2 agonist = agonists of human CRF-binding protein/CRF-R2 receptor complex; HEK293 CRF-R2/CRF-BP, calcium dye fluorescence (FLIPR); percent of saturating CRF peptide response; activation, % at 13.2 µM; hit rate 0.46% among 350,000; AID 588473;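 active = activation of at least 50%, plus an integration ratio under a set limit after plate pattern correction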
V-ATPase pH = yeast V-ATPase proton transport regulation by pHLuorin | S. cerevisiae, pHLuorin cytosolic pH fluorescence | response, % at 10 µM | hit rate 0.37% among 350,000 | AID 504577; in the data active = response mostly above about 7.3%, no sharp cut-off; inactive = mostly below about 5.4%; also: actives read high
NTR1 ag = NTR1 (human) agonism; P30989; NTR1-U2OS beta-arrestin-GFP spot imaging, agonist mode; activation, % at 20 µM; hit rate 0.17% among 330,000; AID 493036;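 active = activation at or above 40% of the spot to cytoplasm intensity ratio, with at least 20 cells analyzed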
Target sequence (P30989 whole entry, looked up): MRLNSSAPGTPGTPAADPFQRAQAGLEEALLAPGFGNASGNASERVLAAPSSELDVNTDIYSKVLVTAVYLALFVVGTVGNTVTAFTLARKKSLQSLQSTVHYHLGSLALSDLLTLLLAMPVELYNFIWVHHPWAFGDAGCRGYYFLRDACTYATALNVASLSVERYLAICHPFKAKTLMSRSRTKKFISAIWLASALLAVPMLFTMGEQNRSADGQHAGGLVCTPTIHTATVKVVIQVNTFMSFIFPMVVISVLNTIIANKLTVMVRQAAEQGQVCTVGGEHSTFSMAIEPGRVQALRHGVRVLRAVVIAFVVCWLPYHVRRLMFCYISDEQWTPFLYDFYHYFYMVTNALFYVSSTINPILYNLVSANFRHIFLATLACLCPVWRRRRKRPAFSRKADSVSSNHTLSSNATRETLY
NTR1 ag conf = NTR1 (human) agonism, confirmed; shares compounds with NTR1 ag; NTR1-U2OS beta-arrestin-GFP translocation imaging; activation, % at 20 µM; hit rate 38% among 480; AID 504550;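 active = mean activation at 20 µM of at least 40%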
A number is an active result; . = inactive; / = no result shown. An excerpt weighted towards active compounds, which were near 1.5% of everything screened.

SMILES	CRFR2-BP antag	CRFBP-R2 agonist	V-ATPase pH	NTR1 ag	others
CC(C)Sc1ncnc2[nH]ncc12	.	.	.	/
COc1ccc(-c2noc(C(=O)NCc3ccc(F)cc3)n2)cc1OC	59.9	.	.	.
Cc1noc(/C=C/c2ccc(-c3ccccc3Cl)o2)c1[N+](=O)[O-]	.	205	.	.
Oc1ccccc1/C=N/Nc1cc(N2CCCC2)nc(N2CCCC2)n1	.	.	.	40.4	NTR1 ag conf=.
CCOc1cc(C=O)ccc1OCCn1c([N+](=O)[O-])cnc1C	.	.	.	.
Cc1ccc(NS(=O)(=O)c2ccc(Cl)c(NC(=S)NC(=O)C3CCCCC3)c2)cc1Cl	.	.	.	54.9	NTR1 ag conf=.
COc1ccc(C2N(Cc3ccccc3)CC(=O)N2/N=C(\C)c2ccccc2)cc1 (stereo unspecified)	81	.	.	.
Cc1ccc(O)c(C(=O)c2cc(C#N)c(=O)n(-c3c(C)n(C)n(-c4ccccc4)c3=O)c2)c1	.	.	.	.
O=C(Nc1ccnc(-c2ccncc2)n1)c1ccc(Cl)cc1	.	.	.	.
C[C@H](NC(=O)c1[nH]cnc1C(=O)Nc1ccc(Cl)cc1)c1ccccc1	.	.	.	51	NTR1 ag conf=.
Cc1cc(C)n(-c2nc(N(c3ccccc3)c3ccccc3)nc(-n3nc(C)cc3C)n2)n1	.	.	.	83.7	NTR1 ag conf=74.8
O=C(Nc1ccccc1)Nc1cccc2ccccc12	.	.	.	.
CC(C)c1nnc(NC(=O)CCC2CCCCC2)s1	.	.	.	41	NTR1 ag conf=.
CCCCOc1ccc(CSC(=N)N)cc1Cl	.	.	.	49.9	NTR1 ag conf=.
CC(=O)c1ccc(N2CCN(C(=O)c3ccc(-c4ccccc4)cc3)CC2)cc1	.	.	.	.
O=C(O)C(=O)/C(=C\c1cccc2ccccc12)c1ccc2ccccc2n1	.	96	.	.
CC(=O)Nc1ccc(S(=O)(=O)NC(C(=O)O)C(C)O)cc1 (stereo unspecified)	.	.	.	.
Cc1ccccc1-n1nc(C(=O)c2cccs2)cc(-c2nc3ccccc3[nH]2)c1=N	.	.	.	55.0	NTR1 ag conf=.
CC(=O)NS(=O)(=O)c1ccc(NC(=O)C(C)NS(=O)(=O)/C=C/c2ccccc2)cc1 (stereo unspecified)	.	.	.	.
CCN(CC)C(=O)CSc1ncnc2c1nnn2-c1ccc(OC)cc1	84	.	.	.
Cc1ccc(O)c(C(=O)c2cc(C#N)c(=O)n(-c3nccs3)c2)c1	.	166	.	.
O=C(Nc1ccc(Cl)cc1)c1nc[nH]c1C(=O)NCc1ccccc1	.	.	.	50	NTR1 ag conf=.
Cc1ccc(CC(=O)NCCCc2ccccc2)cc1	60	.	.	.
N#C/C(=C\Nc1ccc2cn[nH]c2c1)c1nc(-c2ccccc2)cs1	.	.	.	/
O=C(Nc1ccc(Cl)cc1)/C(=C/c1cccc(O)c1)c1nc2ccccc2s1	.	.	.	49.2	NTR1 ag conf=56.5
SMILES	CRFR2-BP antag	CRFBP-R2 agonist	V-ATPase pH	NTR1 ag	others
CCCCCCOc1ccc(NC(=O)CC2C(=O)N(CC)C(=S)N2Cc2ccco2)cc1 (stereo unspecified)	.	.	.	40.5	NTR1 ag conf=.
COc1ccc(-c2cc(C(=O)OCc3ccccn3)c3ccccc3n2)cc1	.	.	.	.
COc1cc(C(=O)N/N=C/c2ccc(OC(=O)c3ccccc3Cl)cc2)ccc1O	.	.	.	49.1	NTR1 ag conf=.
O=C(OCc1cccc(F)c1)c1cc2ccccc2cc1O	.	.	.	.
CCOc1ccc(N(CC(=O)Nc2cc(C)ccc2C)S(=O)(=O)c2c(C)[nH]c(=O)[nH]c2=O)cc1	.	.	.	.
CCOC(=O)C(=CNCC(=O)O)C(=O)OCC	.	.	.	.
COc1ccc(O)c(C(=O)c2cc(C#N)c(=O)n(-c3c(C)n(C)n(-c4ccccc4)c3=O)c2)c1	.	86	.	.
COc1ccccc1-c1cn[nH]c1-c1ccc(OCc2ccccc2F)cc1O	.	.	.	40.0	NTR1 ag conf=.
O=C(/C=C/c1ccccc1F)c1cccc([N+](=O)[O-])c1	.	.	.	41.6	NTR1 ag conf=61.3
CN(C)c1nc(NCc2ccccc2)nc(SCC(=O)Nc2ccccc2)n1	.	.	.	.
CCOC(=O)NNC(=O)c1[nH]c2ccc(Br)cc2c1-c1ccccc1	57	.	.	.
CCc1cc(-c2n[nH]c(C)c2Oc2ccc(C(C)C)cc2)c(O)cc1O	.	.	.	64	NTR1 ag conf=.
Cc1cc2c(N=NC(=O)C3CC3c3ccccc3)c(O)[nH]c2cc1Br (stereo unspecified)	.	.	.	42.1	NTR1 ag conf=.
COC(=O)[C@H](Cc1ccccc1)NC(=O)NCCc1ccc(OC)cc1	.	.	.	.
Cc1cc(C)cc(N/C(N)=N/c2nc(C)cc(C)n2)c1	.	.	.	.
CSCCC(NC(=O)c1ccco1)C(=O)N1CC=C(c2ccccc2)CC1 (stereo unspecified)	.	53	.	.
C/C(=N/Nc1cc(-c2ccccc2)nc(-c2ccccc2)n1)c1ccc(O)cc1	.	.	.	53.5	NTR1 ag conf=46.0
Cc1ccc(N2CC(C(=O)Nc3ccc(S(=O)(=O)N4CCOCC4)cc3)CC2=O)cc1Cl (stereo unspecified)	.	.	.	.
CCc1ccc(OCC(=O)c2c(O)c3ccccc3oc2=O)cc1	.	.	.	.
Cc1cc(C)c(C#N)c(SCc2ccccc2C)n1	.	.	.	.
CCCCCn1c(N2CCC(Cc3ccccc3)CC2)nc2c1c(=O)[nH]c(=O)n2C	.	.	.	40.9	NTR1 ag conf=50.1
COc1ccc(-n2nc(C(=O)c3cccs3)cc(-c3nc4ccccc4[nH]3)c2=N)cc1	.	.	.	76.5	NTR1 ag conf=.
COc1ccccc1CN1CC(C(=O)N2CCC(C(=O)c3ccccc3)CC2)CCC1=O (stereo unspecified)	.	.	.	.
CCN(C(=O)Cn1cnc2c1c(=O)n(C)c(=O)n2C)C1CCS(=O)(=O)C1 (stereo unspecified)	.	.	.	.
COc1ccc(/C=C2\CC/C(=C\c3ccc(OC)c(OC)c3)C2=O)cc1OC	.	.	.	.
SMILES	CRFR2-BP antag	CRFBP-R2 agonist	V-ATPase pH	NTR1 ag	others
OC(CN1C2=NCCN2c2ccccc21)c1ccc2c(c1)OCO2 (stereo unspecified)	52	.	.	.
O=C1CCC(C(=O)Nc2ccccc2N2CCCC2)=NN1	.	.	.	.
CCN(CC)S(=O)(=O)c1ccc(/C=C/C(=O)Nc2cccc(F)c2)cc1	.	.	.	.
Oc1ccc(Br)cc1/C=N/NC(=S)NCCc1ccccc1	.	.	.	60	NTR1 ag conf=.
OC(CNCC(c1ccc(Cl)cc1Cl)c1c[nH]c2ccccc12)c1ccccc1 (stereo unspecified)	.	.	.	58.9	NTR1 ag conf=44.2
CN(C(=O)COC(=O)c1ccc(=O)n(Cc2ccccc2)n1)C1CCCCC1	.	.	.	.
CN1C(=O)c2cccc3c(N(C)C)ccc(c23)C1=O	.	55.0	.	.
Cc1nn(C)cc1S(=O)(=O)Nc1ccc(C(F)(F)F)cc1	.	.	.	.
CCOC(=O)C1C(O)=CC(=O)CC1c1ccccc1 (stereo unspecified)	.	.	.	.
C[C@@H](NC(=O)c1[nH]cnc1C(=O)Nc1ccccc1)c1ccccc1	.	.	.	.
Cc1cc(NC(=O)CCC(=O)N(Cc2cccs2)C(C)(C)C(=O)NC2CCCCC2)no1	.	.	.	.
